Among the data in PubChem BioAssay (EPA / NIEHS) are outcome and AC50 values, retold here.

SMILES strings stand for the structures. “And” between values parts separate entries of the source, which are not always exact repeats. Identical values can stand only once. The source made the active and inactive calls. How the source made its calls: active means hit-call score of the fitted dose curve at least 0.9, where 1 is the maximum; inactive means score below 0.9.

Read-out in assay [1]: Interleukin-8 (IL8), CXCL8 (gene 3576)
Briefly: BSK_CASM3C_IL8: BioMAP Diversity Plus: CASM3C Assay for Interleukin-8 (IL8) Biomarker Activity (AID 2283042).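 Further: IL-8 protein level quantified by ELISA.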 The settings on record: primary human coronary artery smooth muscle cells; actives raise or lower the signal.

Read-out in assay [2]: Human Leukocyte Antigen - DR isotype (HLADR), HLA-DRA (gene 3122)
Kind of assay: BSK_CASM3C_HLADR: BioMAP Diversity Plus: CASM3C Assay for Human Leukocyte Antigen - DR isotype (HLADR) Biomarker Activity (AID 2283043).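 Further: cell-surface HLA-DR protein level quantified by ELISA.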 The settings on record: primary human coronary artery smooth muscle cells; actives raise or lower the signal.

Read-out in assay [3]: Monocyte Chemoattractant Protein-1 (MCP1), CCL2 (gene 6347)
Kind of assay: BSK_CASM3C_MCP1: BioMAP Diversity Plus: CASM3C Assay for Monocyte Chemoattractant Protein-1 (MCP1) Biomarker Activity (AID 2283046).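 Further: MCP-1 level quantified by ELISA 24 h after dosing.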 As to conditions: primary human coronary artery smooth muscle cells; actives raise or lower the signal.

The nature of assay [4]: BSK_CASM3C_Proliferation: Cell Proliferation Assessment in the BioMAP Diversity Plus: CASM3C Assay (AID 2283047).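 Further: sulforhodamine B total protein stain as relative cell number at 560 nm; sub-confluent cells exposed 48 h before staining; fitted both ways against DMSO so gain or loss of cell number.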 The settings on record: primary human coronary artery smooth muscle cells.
Assay [5] is described as follows: BSK_CASM3C_SRB: Viability Assessment in the BioMAP Diversity Plus: CASM3C Assay (AID 2283050).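 Further: total protein by SRB staining as cytotoxicity measure in parallel cultures; cells exposed to compound for 24 h.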 The settings on record: primary human coronary artery smooth muscle cells.
Read-out in assay [6]: Interferon-gamma inducible Protein 10 (IP10), CXCL10 (gene 3627)
Briefly: BSK_hDFCGF_IP10: BioMAP Diversity Plus: hDFCGF Assay for Interferon-gamma inducible Protein 10 (IP10) Biomarker Activity (AID 2283053). The settings on record: primary human foreskin fibroblasts; actives raise or lower the signal. In a few lines: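 Primary foreskin fibroblasts, human; 24 h compound exposure; IP-10 by ELISA; bidirectional fit vs DMSO.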

Read-out in assay [7]: Interleukin-8 (IL8), CXCL8 (gene 3576)
Kind of assay: BSK_hDFCGF_IL8: BioMAP Diversity Plus: hDFCGF Assay for Interleukin-8 (IL8) Biomarker Activity (AID 2283058). As to conditions: primary human foreskin fibroblasts; actives raise or lower the signal. A digest of the protocol:
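hDFCGF human dermal fibroblasts; 24 h chemical exposure; IL-8 by ELISA; bidirectional curve fit vs DMSO baseline; gain or loss of signal scored.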

A short description of assay [8]: BSK_hDFCGF_Proliferation: Cell Proliferation Assessment in the BioMAP Diversity Plus: hDFCGF Assay (AID 2283059).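 Further: curves fitted for both rise and fall of signal versus DMSO baseline.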 As to conditions: primary human foreskin fibroblasts. A digest of the protocol:
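Sub-confluent human foreskin fibroblast cultures receive test chemical […]. Relative cell number is quantified by sulforhodamine B staining (0.1%, after 10% TCA fixation) at 560 nm, with bidirectional fitting referenced to DMSO.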

Read-out in assay [9]: Macrophage colony-stimulating factor (MCSF), CSF1 (gene 1435)
Kind of assay: BSK_hDFCGF_MCSF: BioMAP Diversity Plus: hDFCGF Assay for Macrophage colony-stimulating factor (MCSF) Biomarker Activity (AID 2283060). As to conditions: AC50: primary human foreskin fibroblasts, actives raise or lower the signal unless noted; outcome: primary human foreskin fibroblasts, actives raise or lower the signal unless noted. A digest of the protocol:
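Human foreskin primary fibroblasts were treated with test chemical for 24 h, and M-CSF was then measured by ELISA. Data were fitted bidirectionally against DMSO as the negative control and activity baseline.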

Assay [10] in a line: BSK_hDFCGF_SRB: Viability Assessment in the BioMAP Diversity Plus: hDFCGF Assay (AID 2283061).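 Further: cells exposed to compound for 24 h before the read.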 As to conditions: primary human foreskin fibroblasts. In a few lines:
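Human foreskin primary fibroblasts were treated with compound and assessed 24 h after dosing. Total protein was measured by sulforhodamine B staining (0.1% SRB after 10% TCA fixation, 560 nm read) as a cytotoxicity marker, with bidirectional fitting against DMSO baseline.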

Read-out in assay [11]: TIMP metallopeptidase inhibitor 1 (TIMP1), TIMP1 (gene 7076)
Kind of assay: BSK_hDFCGF_TIMP1: BioMAP Diversity Plus: hDFCGF Assay for TIMP metallopeptidase inhibitor 1 (TIMP1) Biomarker Activity (AID 2283062). The settings on record: primary human foreskin fibroblasts; actives raise or lower the signal. In a few lines:
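Primary human foreskin fibroblasts in the hDFCGF system were dosed with compound for 24 h, then TIMP-1 was measured by ELISA. Activity was fitted bidirectionally relative to DMSO control; parallel SRB staining assessed cytotoxicity.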

Read-out in assay [12]: Monokine induced gamma interferon (MIG), CXCL9 (gene 4283)
Kind of assay: BSK_hDFCGF_MIG: BioMAP Diversity Plus: hDFCGF Assay for Monokine induced gamma interferon (MIG) Biomarker Activity (AID 2283063). As to conditions: primary human foreskin fibroblasts; actives raise or lower the signal. In a few lines:
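ELISA read-out of MIG from primary human dermal fibroblasts 24 h post-dosing. Gain or loss of signal fitted bidirectionally, DMSO as baseline.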

Read-out in assay [13]: Matrix Metallopeptidase 1 (MMP1), MMP1 (gene 4312)
Kind of assay: BSK_hDFCGF_MMP1: BioMAP Diversity Plus: hDFCGF Assay for Matrix Metallopeptidase 1 (MMP1) Biomarker Activity (AID 2283064). As to conditions: primary human foreskin fibroblasts; actives raise or lower the signal. In a few lines:
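Primary human foreskin fibroblasts in the hDFCGF system were dosed with test chemical, and MMP1 was measured by ELISA 24 h later. Values come from bidirectional curve fitting against the DMSO baseline.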

Read-out in assay [14]: Plasminogen activator inhibitor-1 (PAI1), SERPINE1 (gene 5054)
Briefly: BSK_hDFCGF_PAI1: BioMAP Diversity Plus: hDFCGF Assay for Plasminogen activator inhibitor-1 (PAI1) Biomarker Activity (AID 2283066). The settings on record: primary human foreskin fibroblasts; actives raise or lower the signal. In a few lines: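 Primary dermal fibroblasts (human foreskin), hDFCGF system; compound 24 h; PAI-1 by ELISA; bidirectional fit vs DMSO control.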

Read-out in assay [15]: Interferon-gamma inducible Protein 10 (IP10), CXCL10 (gene 3627)
Kind of assay: BSK_KF3CT_IP10: BioMAP Diversity Plus: KF3CT Assay for Interferon-gamma inducible Protein 10 (IP10) Biomarker Activity (AID 2283068). As to conditions: primary human keratinocytes with fibroblasts; actives raise or lower the signal. In a few lines: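 ELISA read-out of IP-10 after 24 h chemical dosing of human skin primary co-culture (keratinocytes, foreskin fibroblasts). Gain or loss of signal relative to DMSO, bidirectional curve fit.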

The nature of assay [16]: BSK_KF3CT_SRB: Viability Assessment in the BioMAP Diversity Plus: KF3CT Assay (AID 2283069).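 Further: fitted for both signal gain and loss against DMSO baseline.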 As to conditions: primary human keratinocytes with fibroblasts. A digest of the protocol:
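Human primary keratinocyte plus foreskin fibroblast co-culture exposed to chemicals for 24 h. Total protein measured by 0.1% sulforhodamine B staining after 10% TCA fixation, read at 560 nm; bidirectional fitting versus DMSO baseline.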

Read-out in assay [17]: TIMP metallopeptidase inhibitor 2 (TIMP2), TIMP2 (gene 7077)
Briefly: BSK_KF3CT_TIMP2: BioMAP Diversity Plus: KF3CT Assay for TIMP metallopeptidase inhibitor 2 (TIMP2) Biomarker Activity (AID 2283071). The settings on record: primary human keratinocytes with fibroblasts; actives raise or lower the signal. A digest of the protocol: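 Cells: human keratinocytes co-cultured with foreskin fibroblasts. Treat with chemical, 24 h. Measure TIMP-2 by ELISA; fit curves bidirectionally vs DMSO baseline.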

Read-out in assay [18]: C-C motif chemokine 2 (Homo sapiens) (UniProt P13500)
Kind of assay: BSK_KF3CT_MCP1: BioMAP Diversity Plus: KF3CT Assay for Monocyte Chemoattractant Protein 1 (MCP1/CCL2) Biomarker Activity (AID 2283073). As to conditions: primary human keratinocytes with fibroblasts; actives raise or lower the signal. A digest of the protocol:
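Human keratinocyte plus foreskin fibroblast primary co-culture exposed to chemical for 24 h. MCP-1 levels measured by ELISA. Bidirectional curve fitting relative to DMSO negative control as baseline.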

Read-out in assay [19]: Matrix Metallopeptidase 9 (MMP9), MMP9 (gene 4318)
Kind of assay: BSK_KF3CT_MMP9: BioMAP Diversity Plus: KF3CT Assay for Matrix Metallopeptidase 9 (MMP9) Biomarker Activity (AID 2283074). As to conditions: primary human keratinocytes with fibroblasts; actives raise or lower the signal. In a few lines:
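Keratinocyte plus foreskin fibroblast human primary skin co-culture was dosed with chemical and MMP-9 was quantified by ELISA 24 h later. Bidirectional curve fitting used DMSO as negative control and activity baseline.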

Read-out in assay [20]: urokinase plasminogen activator (uPA), PLAU (gene 5328)
Briefly: BSK_KF3CT_uPA: BioMAP Diversity Plus: KF3CT Assay for urokinase plasminogen activator (uPA) Biomarker Activity (AID 2283075). The settings on record: primary human keratinocytes with fibroblasts; actives raise or lower the signal. In a few lines:
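Human keratinocyte plus foreskin fibroblast primary co-culture exposed to chemical for 24 h. uPA levels were quantified by ELISA, and activity was fitted bidirectionally against a DMSO negative-control baseline.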

`CCC[Si](OC(C)=O)(OC(C)=O)OC(C)=O`: the result in assay [1], in assay [2], in assay [3], in assay [4], in assay [5] and in assay [6] was inactive. Also, the outcome in assay [7], in assay [8], in assay [9], in assay [10], in assay [11] and in [12] was inactive. The outcome in assay [13], in assay [14], in assay [15], in [16], in assay [17] and in assay [18] was inactive. Besides, the outcome in assay [19] and in assay [20] was inactive.

For orientation: AC50 means the concentration giving half of the maximal activity seen. As for `COc1cc(CNC(=O)CCCC/C=C/C(C)C)ccc1O`, the outcome in [1], in assay [3], in assay [4], in [5], in assay [6] and in assay [7] was inactive. Besides, the outcome in [9], in assay [10], in [11], in assay [12], in [13] and in assay [14] was inactive. The outcome in assay [15], in assay [16], in assay [17], in assay [18], in assay [19] and in assay [20] was inactive. Further, the AC50 in [2] is 16.8 µM (active) and 5.89 µM (active); in assay [8] it was 1.26 µM (active) and 1.37 µM (active).

As for `CC[N+](CC)(CC(=O)Nc1c(C)cccc1C)Cc1ccccc1`, the outcome in assay [1], in assay [2], in [3], in [4], in [5] and in assay [6] was inactive. For the same compound, the outcome in [7], in [8], in [9], in [10], in assay [11] and in [12] was inactive. Also, the outcome in assay [13], in assay [14], in assay [15], in [16], in [17] and in assay [18] was inactive. Also, the result in assay [19] and in assay [20] was inactive.

Take `CCCCC(CC)COC(=O)C=Cc1ccc(OC)cc1` (stereo not given): the outcome in assay [1], in assay [3], in assay [4], in [5], in assay [6] and in assay [7] was inactive. Also, the outcome in [10], in assay [11], in [13], in assay [14], in assay [15] and in assay [16] was inactive. Further, the outcome in assay [17], in assay [18], in [19] and in [20] was inactive. The AC50 in assay [2] is 13.9 µM (active) and 7.28 µM (active); in assay [8], 13.2 µM (active) and 11.7 µM (active); in assay [9], 15.9 µM (active) and 12.6 µM (active); in assay [12], 12 µM (active) and 10.2 µM (active).

For `COc1ccc(C(=O)c2ccccc2O)c(O)c1`, the outcome in [1], in assay [3], in [4], in assay [5], in [6] and in [7] was inactive. The outcome in assay [9], in [10], in assay [11], in assay [12], in [13] and in [14] was inactive. In addition, the outcome in assay [15], in [16], in assay [17], in [18], in assay [19] and in assay [20] was inactive. In addition, the AC50 in assay [2] was 10.9 µM (active) and 5.66 µM (active); in [8], 25.3 µM (active) and 27 µM (active).

Take `CC[N+](CC)(CC(=O)Nc1c(C)cccc1C)Cc1ccccc1` (tested in a mixture with another compound): the result in assay [1], in assay [2], in assay [3], in assay [4], in [5] and in assay [6] was inactive. In addition, the outcome in assay [7], in assay [8], in assay [9], in assay [10], in assay [11] and in assay [12] was inactive. In addition, the result in assay [13], in assay [14], in [15], in assay [16], in [17] and in assay [18] was inactive. Moreover, the outcome in assay [19] and in assay [20] was inactive.

Regarding `C1CN(CCOCCN2CCOCC2)CCO1`, the result in assay [1], in assay [2], in assay [3], in assay [4], in [5] and in assay [6] was inactive. Further, the outcome in [7], in assay [8], in [9], in [10], in [11] and in assay [12] was inactive. For the same compound, the result in assay [13], in assay [14], in assay [15], in assay [16], in [17] and in [18] was inactive. For the same compound, the outcome in [19] and in assay [20] was inactive.
